TEAD-YAP inh: TEAD-YAP interaction inhibition; actives 1.4% (n = 640,000); HEK-TIYL cells, TEAD-Gal4/YAP UAS-luciferase luminescence; inhibition, % at 9.12 µM; in the data active = inhibition above about 32%;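 also: 0% = median of test compound wells and 100% = reference inhibitor wells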
MITF primary: blocks human microphthalmia-associated transcription factor. O75030. AlphaScreen MITF homodimerization, bead proximity signal. inhibition, % at 2.6 µM. actives 0.91% (n = 650,000). AID 1259374; in the data active = inhibition above about 50%;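 also: 0% = vehicle wells with protein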
GPR151 activ: activates the human receptor GPR151. Q8TDV0. PathHunter beta-arrestin GPR151 cells, luminescence. activation, % at 11.2 µM. actives 1% (n = 650,000). AID 1508602; in the data active = activation above about 4.9%;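 also: 0% = median of compound wells and 100% = cells with positive control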
Target sequence (Q8TDV0 whole entry, looked up): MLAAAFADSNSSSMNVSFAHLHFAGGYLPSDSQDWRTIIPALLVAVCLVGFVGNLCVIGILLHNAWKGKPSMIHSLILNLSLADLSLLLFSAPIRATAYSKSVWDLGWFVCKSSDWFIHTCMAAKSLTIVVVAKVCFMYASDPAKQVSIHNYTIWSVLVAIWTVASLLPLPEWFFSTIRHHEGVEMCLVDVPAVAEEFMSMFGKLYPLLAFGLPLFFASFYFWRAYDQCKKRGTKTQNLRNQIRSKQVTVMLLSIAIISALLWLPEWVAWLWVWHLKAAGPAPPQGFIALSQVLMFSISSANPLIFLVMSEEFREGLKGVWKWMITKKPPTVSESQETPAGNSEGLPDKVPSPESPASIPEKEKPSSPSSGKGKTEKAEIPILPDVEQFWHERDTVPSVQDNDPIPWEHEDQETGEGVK
FBW7 act: activators of human E3 ligase FBW7. AlphaScreen FBW7–phospho-cyclin E peptide binding, activator screen. normalized activity (activation), % at 26.1 µM. actives 0.13% (n = 650,000); in the data active = normalized activity above about 1.9%;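 also: purified mutant Fbw7 with reduced substrate affinity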
MITF inh conf: confirmation of human MITF inhibitors. shares compounds with MITF primary. AlphaScreen MITF homodimerization, biotin/His-MITF beads. inhibition, % at 2.6 µM. actives 16% (n = 4,700). AID 1259372;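 active = inhibition above a cutoff derived from the DMSO control wells, cut at about 28% in these data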;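 also: 0% = MITF dimer wells with DMSO only; inhibitors lower the bead chemiluminescence by keeping MITF from dimerizing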
AS interf DR: optically interferes with AlphaScreen signal in dose response | shares compounds with MITF primary | IC50, µM | AlphaScreen optical interference counterscreen, cell-free | AID 1259373 | actives 6% (n = 480); call rule not given here
AS interf ctr: optically interferes with AlphaScreen signal; LysRS AlphaScreen counterscreen, signal interference, triplicate; shares compounds with MITF primary; inhibition, % at 2.6 µM; actives 7.6% (n = 4,700); AID 1259376;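 active = inhibition above a cutoff derived from the DMSO control wells, cut at about 30% in these data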
GPR151 conf act: human GPR151 activation, confirmation screen. shares compounds with GPR151 activ. GPR151 PathHunter beta-arrestin cells, luminescence, 90 min; % of EA-reagent control over plate median. activation, % at 11.2 µM. 6,700 tested, under 10 active;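 active = mean percent activation across replicates above the confirmation screen cutoff of 4.91%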
GPR119 counter: counter-screen for GPR151 activators: effect on human GPR119; GPR119 PathHunter beta-arrestin cells, luminescence, 90 min; 0 = compound-well median, 100 = enzyme-acceptor control; shares compounds with GPR151 activ; activation, % at 11.2 µM; actives 0.3% (n = 6,700); AID 1508611;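 active = mean percent activation in the counterscreen above 29.09%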;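 also: counterscreen on off-target GPR119 to flag nonselective hits from the GPR151 activator screen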
The depositor's hits bear a star; . = no result given. Hits are enriched below; roughly 3.4% of the tested compounds scored in any of these assays.

SMILES	TEAD-YAP inh	MITF primary	GPR151 activ	FBW7 act	MITF inh conf	AS interf ctr	GPR151 conf act	GPR119 counter	others
O=C(/C=C/c1ccc(Cl)c([N+](=O)[O-])c1)Nc1ccccc1	-17	1	-2	0	.	.	.	.
CN(Cc1ccccc1)Cc1cc(-c2ncccn2)ccc1O	1	-4	1	0	.	.	.	.
Clc1cc2c(c3ncccc13)OCN(CCCN1CCOCC1)C2	27	92*	5.2*	0	102*	100*	0	3
Cc1cccc(OCC(=O)NCCc2ccc(N3CCCC3)cc2)c1	2	53*	0	-1	-2	-1	.	.
CCc1ccc(NC(=S)N(CCc2ccc(OC)c(OC)c2)Cc2ccccn2)cc1	-28	-2	1	-1	.	.	.	.
O=C(O)c1ccc(Br)c(S(=O)(=O)N2CCCCCC2)c1	0	-8	0	0	.	.	.	.
CN(C)c1ccc2c(c1)OC(N)=C(C#N)C2c1ccc(C(F)(F)F)cc1 (stereo unspecified)	9	-9	2	0	.	.	.	.
CCNC(=O)N1CCc2nc(C)nc(N3CCOCC3)c2C1	2	11	-1	0	.	.	.	.
CCN1CCN(CCOc2cc(C)ccc2C)CC1	4	65*	17*	0	6	12	0	-3
CCOc1ccccc1CN1CCC(N2CCCC2)CC1	0	56*	9.2*	0	-11	-7	-1	-10
OC1CCN(Cc2nnnn2C2CCCCC2)CC1	12	-1	0	0	.	.	.	.
O=C(NCCN1CCNCC1)c1cc(C2COc3ccccc3O2)nc2ccc(-c3cn[nH]c3)cc12 (stereo unspecified)	0	-2	0	0	.	.	.	.
CCc1cc(OCCCCN2CCNCC2)ccc1Cl	-15	54*	6.4*	0	2	-1	0	5
CC(=O)c1cccc(OCCCCN2CCN(C)CC2)c1	7	55*	5.1*	0	3	16	0	6
COc1ccccc1/C=C/CN1CCN(Cc2ccc3c(c2)OCO3)CC1	-3	69*	6.1*	0	-1	1	0	-8
CCOC(=O)N1CC(=O)Nc2ccccc2S1(=O)=O	1	66*	11*	1	17	17	0	10
CSc1ncc(C(=O)NCCc2ccccc2)c(C)n1	-62	9	0	0	.	.	.	.
COc1ccc(OC)c(CN2CCN(Cc3ccc(C)cc3)CC2)c1	-3	83*	5.5*	0	1	7	-1	-19
O=C(Nc1cccc(F)c1)c1cc(S(=O)(=O)NCc2ccc3c(c2)OCO3)ccc1F	9	-14	0	0	.	.	.	.
O=C1Nc2ccc(S(=O)(=O)NCc3ccccc3)cc2C1=O	12	79*	6.1*	0	57*	13	0	-10	AS interf DR=>6.1
C=CCN(CC=C)CCOc1ccc(C(=O)OC)cc1	-7	51*	-3	0	-10	-7	.	.
Cc1ccc(N2C(=O)c3ccccc3NC2c2cccc([N+](=O)[O-])c2)cc1 (stereo unspecified)	-9	63*	8.6*	0	77*	6	0	-12	AS interf DR=>5.2
CCN(CC)c1ccc(Nc2ncnc3ccc(Br)cc23)cc1	7	4	0	0	.	.	.	.
O=S(=O)(NCc1cn2ccccc2n1)c1ccc(Oc2ccccc2)cc1	16	-8	-1	0	.	.	.	.
NC(=O)CSc1nnc(-c2cccnc2)n1-c1cccc(C(F)(F)F)c1	10	5	-1	0	.	.	.	.
SMILES	TEAD-YAP inh	MITF primary	GPR151 activ	FBW7 act	MITF inh conf	AS interf ctr	GPR151 conf act	GPR119 counter	others
CCCOCCOC(=O)C1=C(C)NC2=C(C(=O)CCC2)C1c1ccc(F)c(F)c1 (stereo unspecified)	17	-3	0	1	.	.	.	.
NNC(=O)CNC(=O)CNS(=O)(=O)c1ccc(Cl)cc1	16	16	2	0	.	.	.	.
O=C(CCN1C(=O)/C(=C/c2cccs2)SC1=S)Nc1ccc(O)c(C(=O)O)c1	6	10	0	0	.	.	.	.
O=C(O)c1cc(N=Cc2ccco2)ccc1O	-6	51*	5.0*	0	81*	-2	2	16	AS interf DR=>6.5
Cc1ccccc1CN1CCC(N2CCN(CCO)CC2)CC1	-9	59*	1	0	-10	-2	.	.
Fc1ccccc1-c1cc(NCCCn2ccnc2)nc(-c2ccncc2)n1	3	62*	7.5*	-1	34*	41*	-1	-7
c1cc(CNc2ccn3ncc(-c4ccc5c(c4)OCO5)c3n2)ccn1	26	9	0	0	.	.	.	.
N#Cc1c(Cl)nc(Nc2cccc(F)c2)c(Cl)c1Cl	21	1	-1	0	.	.	.	.
COc1ccc(C)cc1S(=O)(=O)n1c(C)nc2ccccc21	-14	-1	-1	0	.	.	.	.
CCOC(=O)N1CCN(C(=O)C2CCN(C/C(C)=C/c3ccccc3)CC2)CC1	2	58*	6.6*	0	11	12	0	7
COc1cc(OC)c(C(=O)OC2CCCC2=O)cc1OC (stereo unspecified)	5	76*	5.2*	0	67*	6	1	2	AS interf DR=>7
Oc1ccc(CCNc2nc(NCc3cccnc3)nc3c2ncn3-c2ccsc2)cc1	1	-252	0	0	.	.	.	.
O=C(N/N=C/c1ccccc1C(F)(F)F)c1cccs1	-30	2	0	0	.	.	.	.
Cc1ccc(C(C)C)c(OCCNCc2ccco2)c1	-5	55*	-1	0	5	9	.	.
FC(F)(F)c1cccc(OCCCCNCCN2CCOCC2)c1	7	65*	5.8*	0	-2	9	0	-5
CCN1CCCC1CNC(=O)CCc1nnc(CCc2ccccc2OC)o1 (stereo unspecified)	4	-6	1	0	.	.	.	.
COc1ccccc1CC(=O)N1CC[C@@H]2[C@H](CCCN2C(=O)c2occc2C)C1	6	52*	7.3*	0	-6	0	0	7
CC(C)(C)NC(=O)COC(=O)Cc1ccc(Cl)cc1	-2	116*	0	0	16	0	.	.
C/C(=N\N1CCOCC1)c1ccc(-n2ccnc2)cc1	-3	76*	0	0	8	-2	.	.
CCOC(=O)C1=C(C)NC2=C(C(=O)CC(c3ccc(OC)cc3)C2)C1c1ccccc1OC(C)C (stereo unspecified)	-5	17	1	0	.	.	.	.
